# Screening data from PubChem BioAssay.
# Pf growth 96h: P. falciparum growth inhibition at 96 hour, primary screen for plastid delayed-death inhibitors; P. falciparum luciferase reporter growth, 96 h; Potency, µM (doses to about 28.7 µM), inactives show top-dose activity change, negative = inhibition, most hits filed as inhibitors; 320,000 compounds, 6.9% hits; note: potency is the fitted concentration of half-maximal effect; % is set by controls: 0 for no effect and ±100 for the full control effect
#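 Two parasite generations (96 h, 37 C, 5% CO2) of compound exposure in infected erythrocytes (0.05% parasitemia, 2% hematocrit). Luciferase-reporter P. falciparum; decreased luminescence indicates inhibited growth, aimed at apicoplast-acting delayed death.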
# Shiga toxin inh: inhibitors of Shiga toxin in Vero cells; 290,000 compounds, 9.2% hits; AID 2315; Vero cells, Shiga toxin protein synthesis inhibition reporter; inhibition, % at 38.7 µM; in the data active = inhibition mostly above about 28%, no sharp cut-off; inactive = mostly below about 43%; note: 0% is about no effect
# Cycloheximide cs: counter-screen for Shiga toxin inhibitors: cycloheximide protein synthesis inhibition; cell reporter, cycloheximide protein synthesis inhibition counterscreen; max response, %; 300,000 compounds, 12% hits; in the data active = max response mostly above about 13%, no sharp cut-off; inactive = mostly below about 14%; note: read at 38.3 µM for the half of the compounds with a filed dose; 0% is about no effect
# NS1 function inh: inhibitors of influenza NS1 protein function. Potency, µM (highest dose often 46.1 µM), for the others: top-dose activity, positive = more growth. 270,000 compounds, 0.4% hits. AID 2326; calls by dose curve; note: potency is the fitted concentration of half-maximal effect; actives are rising curves; nearly all actives have a fitted effect of over 50% in size
#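 OD600 was taken as the measure of yeast growth restored by compound in an NS1-expressing S. cerevisiae strain. Cells had been washed out of glucose medium and diluted 1:100 into galactose -URA medium, pH 6.0.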
# SARS PLP yeast: SARS-CoV PLP inhibition in yeast; 330,000 compounds, 0.19% hits; Potency, µM (titrated, usually from 32.9 µM), without a hit: at the top dose activity, positive = growth rescue, usual class: activators; S. cerevisiae expressing SARS-CoV PLpro, growth rescue; AID 485353; calls by dose curve; note: potency is the fitted concentration of half-maximal effect; 0% is about no effect; nearly all actives have a fitted effect of over 55% in size
# Pf growth 48h: inhibits P. falciparum growth in the first generation, 48 h | P. falciparum luciferase growth in erythrocytes, 48 h | Potency, µM (series often up to 28.7 µM), without a hit: top-dose activity change, negative = inhibition, actives largely listed as inhibitors | 310,000 compounds, 5.9% hits; note: potency is the fitted concentration of half-maximal effect; % is set by controls: 0 for no effect and ±100 for the full control effect
#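 Parasite viability was followed by luminescence of a genomically integrated firefly luciferase. Cultures held 0.1% parasitemia at 2% hematocrit (final), incubated under 5% CO2 at 37 C.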
# Active calls of the source: *; i = inactive; ? = inconclusive; · = not tested or not shown; [ ] = another dose, or the depositor's remark. The list is not random: actives were taken first. Their share in the collection is about 21%. Unless noted, calls come from the whole dose curve; as a rule, active = well fitted inhibition curve with a large enough effect; inconclusive = small, poorly fitted or top-dose-only effect, or another doubt; inactive = no such curve, though single readings can be large or run the other way.
SMILES,Pf growth 96h,Shiga toxin inh,Cycloheximide cs,NS1 function inh,SARS PLP yeast,Pf growth 48h
CC(=O)Nc1cccc(OCC(=O)Nc2sccc2C(N)=O)c1,163%,69*,49*,0%,0%,97%
CC(C)(C)C(=O)c1cn(CC(=O)NCc2ccco2)c2ccccc12,-8%,96*,36*,-1%,0%,55%
O=C(CCN1CCCCCC1)Nc1ccc(F)cc1,?,-20,18,0%,6%,-15%
Cc1ccc(NC(=S)N(N)CCO)cc1,-25%,43*,22,·,3%,105%
COc1ccc(NC(=O)C2Cc3ccccc3O/C2=N\O)cc1 (centres undefined),-15%,114*,51*,4%,0%,-32%[0.00184 µM]
COc1ccc(C)cc1Nc1n[n+](-c2ccccc2)c(-c2ccc(C(=O)O)cc2)s1,2.3µM*,-4,-4,22%,0%,18%
O=S(=O)(N/N=C\C=C\c1ccccc1)c1ccc(Cl)cc1,-3%,-17,-2,-84%,-21%,4%
Cc1cc(Br)ccc1NC(=O)CCSc1ccccc1,34%,48*,16*,-11%,-14%,8%
COc1ccc(OS(=O)(=O)c2c(C)noc2C)cc1,0%,7,-1,-1%,0%,-21%
Cc1cccc(NC(=O)C2Cc3ccccc3O/C2=N\O)c1 (centres undefined),1%,63*,27*,3%,0%,55%
Cc1ccc(Nc2ccc3nonc3c2[N+](=O)[O-])cc1,-103%,30,-8,·,0%,-5%
O=C1C(Cc2ccccc2)Nc2ncnc(N3CCOCC3)c2N1Cc1ccc(Cl)cc1 (centres undefined),0%,·,·,·,-4%,9.3µM*
O=C(NCC1COCCO1)c1ccc2nc(Cc3cccc(Cl)c3)oc2c1 (centres undefined),?,52*,51*,-24%,0%,1%
CC1=C(C(=O)OCC2CCCO2)C(c2ccc(F)cc2)NC(=O)N1 (centres undefined),-21%,-9,-2,-2%,?,16%
COc1ccc2oc(C(=O)OCC(=O)NC3CCCC3)c(C)c2c1,46%,71*,38*,-35%,-5%,32%
CC(C)(C)c1ccc(CNc2ccc([N+](=O)[O-])cn2)cc1,?,81*,23*,-4%,-46%,42%
CC(=O)Nc1ccc(/C(C)=N/Nc2nc(Nc3ccccc3)nc(N3CCOCC3)n2)cc1,26%,21,6,2%,-1%,2.1µM*
CN1C(=O)C2(Oc3ccccc3C3CC(c4ccccc4)=NN32)c2ccccc21 (centres undefined),38%,78*,28*,-2%,-23%,35%
Cc1ccc(N2CCN(C(=S)Nc3ccccc3)CC2)cc1,-3%,-2,6,·,8%,13%
CN1CC(=O)NC1=NC(=O)C12CC3CC(CC(C3)C1)C2,12µM*,-9,-2,-10%,10%,?
N/C(=N\OC(=O)c1ccc2c(c1)OCO2)c1cccnc1,77%,58*,21*,3%,-2%,-23%
O=C(CCc1ccccc1)Nc1ccc(N2CCCCC2)cc1,-8%,93*,33*,8%,-10%,98%
CCc1ccc[n+](-c2[nH]c(=O)sc2/C=N/N=C(\[O-])c2cccnc2)c1,-25%,-3,13,-1%,13%,0%
CCCC1(c2ccccc2)NC(=O)N(CC(=O)Nc2cc(OC)cc(OC)c2)C1=O (centres undefined),?,-9,-1,7%,-1%,-22%
COc1ccc(CCC(=O)OCC(=O)N(CC(C)C)c2c(N)n(Cc3ccccc3)c(=O)[nH]c2=O)cc1,8%,·,·,·,0%,3%
SMILES,Pf growth 96h,Shiga toxin inh,Cycloheximide cs,NS1 function inh,SARS PLP yeast,Pf growth 48h
Cc1cc(Nc2nnnn2-c2ccccc2)n(-c2ccc(Cl)cc2)n1,·,-5,-1,5%,14%,4.7µM*
c1ccc(CCNc2nnnn2-c2ccccc2)cc1,2%,30,24*,-11%,-2%,-23%
CC1Oc2ccccc2N(CC(=O)NCc2cccs2)C1=O (centres undefined),-11%,31*,19*,-12%,10%,82%
CCc1nn(C(C)C(=O)NCc2cccc(OC)c2)c(=O)c2cc3occc3n12 (centres undefined),?,1,2,?,0%,12%
CCN(CC)C(=O)c1ccc(NC(=O)C2=C(C)OCCS2)cc1,-1%,18,9,-2%,1%,30%
Cc1cccc(C(=O)Nc2ccc(N3CCN(S(C)(=O)=O)CC3)cc2)c1,35%,73*,22*,1%,1%,98%
O=C(Nc1ccccc1Br)c1cc[n+]([O-])cc1,13%,-5,-3,2%,-12%,9%
O=C1NC(=S)NC(=O)C1=Cc1cccc2cc3ccccc3cc12,?,15,13,-10%,-6%,?
CC(=O)c1ccc(N(CC(=O)NC2CCS(=O)(=O)C2)S(=O)(=O)c2ccc(Cl)cc2)cc1 (centres undefined),2%,·,·,·,-7%,14%
c1nnc(NC2=NCCC2)s1,-9%,-14,-1,4%,4%,·
Cc1cc(C)n(-c2ccc(C(=O)Nc3ccccn3)cc2)n1,25%,65*,38*,-150%,-5%,163%
COC(=O)c1ccc(-c2ccc(Cl)cc2)nc1C,407%,37*,95*,-23%,-7%,496%
CC1CCC/C(=N\NC(=O)Nc2ccccc2)C1 (centres undefined),?,53*,27*,6%,-2%,-22%
Cc1cc(C)nc(Nc2n[nH]c(-c3cccc4ccccc34)n2)n1,?,27,19*,10%,2%,?
O=C(/C=C/c1ccccc1[N+](=O)[O-])Nc1ccccc1,0%,101*,36*,0%,-2%,i
CCC1CCc2sc(C(=O)NCC3CCCO3)cc2C1 (centres undefined),371%,·,·,·,-5%,224%
Cc1cc(C[n+]2cc(Br)ccc2N)c2ncccc2c1,13µM*,-3,-1,-13%,0%,9.3µM*
COc1ccc(Nc2ccc(Cl)nn2)cc1,1%,54,15*,-2%,5%,·
